Read-outs that look alike come from different tables or passages of the source.
Legend:
Parameters in all cases: species or system human, MV4-11 + K-562 + COLO205 + SK-N-BE2 + OVCAR-8
MDN1 = conditions: read-out: apparent Kd, n = 1
RAB14 = conditions: read-out: apparent Kd; compound concentrations: 100 nM and 1000 nM (sheet 'Samples'), CATDS: 3.8007636055388601E-2; n = 1
WEE1 = conditions: read-out: apparent Kd; compound concentrations:100 nM and 1000 nM (sheet 'Samples'); n = 1
MAPK7 = conditions: read-out: apparent Kd, compound concentrations: 100 nM and 1000 nM (sheet 'Samples'), n = 1
MARK2 = conditions: read-out: apparent Kd, compound concentrations: 100 nM and 1000 nM (sheet 'Samples'), n = 1
MARK3 = conditions: read-out: apparent Kd, compound concentrations: 100 nM and 1000 nM (sheet 'Samples'), n = 1
NME2;NME2P1 = conditions: read-out: apparent Kd; compound concentrations:100 nM and 1000 nM (sheet 'Samples'); n = 1
ATR = conditions: read-out: apparent Kd, n = 1
MCM5 = conditions: read-out: apparent Kd; compound concentrations:100 nM and 1000 nM (sheet 'Samples'); n = 1
TP53RK = conditions: read-out: apparent Kd; compound concentrations: 100 nM and 1000 nM (sheet 'Samples'), CATDS: 0.13765543946778; n = 1
AXL = conditions: read-out: apparent Kd, n = 1
PAK6 = conditions: read-out: apparent Kd, n = 1
RAB5C = conditions: read-out: apparent Kd; compound concentrations:100 nM and 1000 nM (sheet 'Samples'); n = 1
ADK = conditions: read-out: apparent Kd; compound concentrations:100 nM and 1000 nM (sheet 'Samples'); n = 1
CDK9 = conditions: read-out: apparent Kd; compound concentrations:100 nM and 1000 nM (sheet 'Samples'); n = 1
ACLY = conditions: read-out: apparent Kd; compound concentrations: 100 nM and 1000 nM (sheet 'Samples'), CATDS: 3.7699367281675798E-2; n = 1
PLK1 = conditions: read-out: apparent Kd; compound concentrations:100 nM and 1000 nM (sheet 'Samples'); n = 1
[1] = compound concentrations:100 nM and 1000 nM (sheet 'Samples')

Question: Which results are given for COc1ccc(Nc2nccc(N3CCC(NC(=O)Nc4ccc5c(c4)OCO5)C3)n2)cc1 (centres unmarked) [GSK1379745A]?
Answer: potency estimated from few doses (MDN1; compound concentrations: 100 nM and 1000 nM (sheet 'Samples'), CATDS: 4.1972847016179399E-2): 1360 nM; potency estimated from few doses (RAB14): 1680 nM

Question: For CCN(CC)CCOc1ccc(Nc2ncc3cc(-c4c(Cl)cccc4Cl)c(=O)n(C)c3n2)cc1 [SB-601273], which potency estimated from few doses (WEE1) is on record?
Answer: 171 nM

Question: Which results are given for CN1C(=O)c2ccccc2N(C)c2nc(Nc3cnn(C4CCNCC4)c3)ncc21 [XMD-17-51]?
Answer: potency estimated from few doses (MAPK7; CATDS: 3.6148838376291702E-2): 101 nM; potency estimated from few doses (MARK2; CATDS: 1.3481113896194E-2): 2050 nM; potency estimated from few doses (MARK3; CATDS: 1.4488422936038499E-2): 1430 nM

Question: Which potency estimated from few doses (NME2;NME2P1) does the source give for Nc1nc(-c2ccc3c(N)n[nH]c3c2)cc(N2CCCCC2)n1 [GSK2228768A] here?
Answer: 1380 nM

Question: Cl.Cl.Cl.c1ccc(Oc2ccc(Nc3ccnc4cc(-c5ccc(CN6CCNCC6)o5)ccc34)cc2)nc1.c1ccc(Oc2ccc(Nc3ccnc4cc(-c5ccc(CN6CCNCC6)o5)ccc34)cc2)nc1 [GW567142A] was tested. Which potency estimated from few doses (MAPK7; CATDS: 1.6423654132294602E-2) did it give?
Answer: 2370 nM

Question: Which potency estimated from few doses (ATR; [1]) does the source give for Cc1cccc(-c2cc(-c3c[nH]nc3-c3ccccn3)ccn2)c1 [GW679395X] here?
Answer: 784 nM

Question: What about the potency estimated from few doses (MCM5) of the same compound?
Answer: 2220 nM

Question: CCc1nc(-c2cccc(N(C)S(=O)(=O)c3ccccc3)c2)c(-c2ccnc(Nc3ccc(N4CCN(C(C)=O)CC4)nc3)n2)s1 [GSK1645895A] was tested. Which potency estimated from few doses (TP53RK) did it give?
Answer: 1940 nM

Question: With O=C1N=C(NCc2cccs2)SC1Cc1ccc2ncccc2c1 (centres unmarked) [RO4629078-000] as the compound, how does the potency estimated from few doses (AXL; compound concentrations: 100 nM and 1000 nM (sheet 'Samples'), CATDS: 8.9637378169906395E-3) read?
Answer: 899 nM

Question: What about the potency estimated from few doses (MARK2; CATDS: 7.7790140637755802E-3) of the same compound?
Answer: 1430 nM

Question: What about the potency estimated from few doses (MARK3; CATDS: 8.2190831573709308E-3) of the same compound?
Answer: 1180 nM

Question: What about the potency estimated from few doses (PAK6; compound concentrations: 100 nM and 1000 nM (sheet 'Samples'), CATDS: 5.6767334452466102E-2) of the same compound?
Answer: 43.4 nM

Question: How did the potency estimated from few doses (AXL; [1]) turn out when CCn1cc(-c2ccnc3[nH]c(-c4cccc(CN(C)C)c4)cc23)c(-c2ccc(NC(=O)N(C)C)cc2)n1 [GSK1070916] was run?
Answer: 891 nM

Question: And the potency estimated from few doses (MDN1; [1])?
Answer: 2000 nM

Question: What about the potency estimated from few doses (RAB5C) of the same compound?
Answer: 1430 nM

Question: With Cn1cc(-c2cnc(N)c3c(-c4ccc5c(c4)CCN5C(=O)Cc4ccccc4)csc23)cn1 [GSK2593074A] as the compound, how does the potency estimated from few doses (MCM5) read?
Answer: 1530 nM

Question: For CS(=O)(=O)c1ccc(-c2cnc(N)c(C(=O)Nc3ccccc3)n2)cc1 [VE-821], which potency estimated from few doses (ATR; compound concentrations: 100 nM and 1000 nM (sheet 'Samples'), CATDS: 0.19985195991101001) is on record?
Answer: 648 nM

Question: Which results are given for CC(=O)c1c(-c2ccncc2)[nH]c(-c2ccncc2)c1C [GW493036X]?
Answer: potency estimated from few doses (ADK): 1760 nM; potency estimated from few doses (CDK9): 154 nM; potency estimated from few doses (RAB5C): 1600 nM

Question: How did the potency estimated from few doses (PAK6; [1]) turn out when Cl.Cn1c(=O)c(Cc2ccc(F)cc2F)cc2cnc(NC3CCOCC3)nc21 [RO3308757-001] was run?
Answer: 1650 nM

Question: How did the potency estimated from few doses (ACLY) turn out when CC(=O)N1CCN(c2ccc(Nc3nccc(-c4sc(C(C)C)nc4-c4cccc(NS(=O)(=O)c5cccc(Cl)c5)c4)n3)cn2)CC1 [GSK1660437A] was run?
Answer: 1770 nM

Question: For COc1cc2ncn(-c3cc(OCc4ccncc4)c(C(N)=O)s3)c2cc1OC [GSK336313A], which potency estimated from few doses (PLK1) is on record?
Answer: 686 nM

— PMC11062922 (Nature Chemical Biology, 2023)
